# Assay results reported in PubChem BioAssay (NCI).
# About 83,000 compounds went through this panel and 20% of them were active in at least one assay; those are over-represented in the sample as a whole.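 Testing used 96-well plates and a 48-hour single-concentration exposure. Example: -40 means 40% of the starting cells died.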 Activity calls are given as the source filed them.
# Test system: MDA-MB-435 melanoma
# Test: NCI-60 one-dose screen, 48 h (100 = growth as untreated, 0 = no growth, -100 = all killed)
# Conditions: 10 µM unless noted
# Method: Growth inhibition of the MDA-MB-435 human Melanoma tumor cell line is measured as a screen for anti-cancer activity. Cells are grown in 96 well plates and exposed to the test compound for 48 hours. Compounds are tested at a single concentration, which is 10^-5 M for most compounds. The reported endpoint is percent growth (GI% or GIPRCNT), where numbers from 0 - 100% represent growth inhibition, and numbers from -100% - 0 represent cell death. For example, a value of 40 represents 60% growth inhibition. A value of 0 means no net growth occurred over the course of the experiment. A value of -40 indicates 40% of cells at the beginning of the experiment died by the end of the experiment. A value of -100 means all cells are dead at the end of the experiment.
# NCI-60 Human Tumor Cell Lines Screen was performed using the standard one-dose NCI protocol, which is described in more detail at https://dtp.cancer.gov/discovery_development/nci-60/default.htm.
# Compounds with GIPRCNT values below 10 were considered active. Activity score was based on GIPRCNT using the following formula: […]
# Score is 0 for GIPRCNT values of 100 or above, 50 for GIPRCNT values of 0, and 100 for GIPRCNT values of -100.
row,SMILES,growth
1,O=[N+]([O-])c1c(O)c(Cl)cc(Cl)c1Cl,114% (inactive)
2,c1cc(OCCCCCOc2cccc(-c3nc4ccccc4[nH]3)c2)cc(-c2nc3ccccc3[nH]2)c1,8.32% (active)
3,O=C(/C=C/c1ccccc1)c1ccc(-n2cc(CN3CCN(c4cc5c(cc4F)c(=O)c(C(=O)O)cn5C4CC4)CC3)nn2)cc1,79.5% (inactive)
4,C=C1C(=O)O[C@H]2[C@H]1CC/C(COC(=O)NCc1ccc(Cn3c(=O)sn(-c4ccccc4)c3=O)cc1)=C\CC[C@@]1(C)O[C@@H]21,33.4% (inactive)
5,COc1ccc(C(O)c2cc3c(N)c(C(=O)Nc4cccc5ccccc45)sc3nc2C)cc1 (stereo not given),-17.1% (active)
6,CN(C)CCCn1c2c(c3ccncc3c1=O)C(=O)c1ccccc1-2,7.89% (active)
7,O=S(=O)(N=C1C(Cl)=C(Cl)C(=NS(=O)(=O)c2ccccc2)C(Cl)=C1Cl)c1ccccc1,101% (inactive)
8,O=C(Nc1ncc(Cc2ccccc2)s1)c1sc2ccccc2c1Cl,-65.2% (active)
9,CNCCCNc1nc2ccccc2c2c(=O)c3cc(Cl)ccc3sc12,-18.5% (active)
10,CCOC(=O)c1cn2ncnc(Oc3ccc(NC(=O)NC4CC4)c(Cl)c3)c2c1C,96.4% (inactive)
11,O=C(/C=C/c1ccco1)Nc1ncc(Cc2cc(Cl)ccc2Cl)s1,-47.3% (active)
12,O=C(NCc1ccc(Cn2c(=O)sn(-c3ccccc3)c2=O)cc1)OCc1ccc2cccc(O)c2n1,-89.9% (active)
13,COc1cc(Cc2cc(OC)c(O)c(OC)c2)cc(OC)c1O,2.4% (active)
14,Cc1cc(Cl)nc(N2CCN(CCNc3ccnc4cc(Cl)ccc34)CC2)n1,50.2% (inactive)
15,O=C(Nc1ccccc1O)c1ccc(CNc2ccnc(C(F)(F)F)c2)cc1,45.3% (inactive)
16,Cn1c2ccccc2c2c3c(c4c5cc(Br)ccc5n(C)c4c21)C(=O)N(O)C3=O,22.8% (inactive)
17,Cc1nc2sc(C(=O)Nc3cccc4ccccc34)c(N)c2cc1C(=O)c1ccccc1,-53% (active)
18,Cc1ccc2c(c1)nc(C)n2-c1ncnc2c1CC(C)c1cc(O)ccc1N2C (stereo not given),3.76% (active)
19,COc1ccc(N=C2NN=C(c3c[nH]c4ccccc34)CS2)cc1OC,-8.16% (active)
20,CC[C@@H](C(=O)[C@@H](C)[C@@H](O)[C@H](C)[C@@H]1O[C@@H]([C@@H](CC)C(=O)ONC(=O)c2ccccc2O)CC[C@@H]1C)C1O[C@]2(C=CC(=O)[C@]3(CC[C@@](C)([C@H]4CC[C@](O)(CC)[C@H](C)O4)O3)O2)[C@H](C)C[C@@H]1C (stereo not given in full),63% (inactive)

row,SMILES,growth
1,CCOC(=O)c1cnn(CC(C)O)c1NC(=O)NCc1cccc(F)c1 (stereo not given),107% (inactive)
2,N#Cc1c(-c2ccc(Br)cc2)nc2c(N=Nc3ccc(S(N)(=O)=O)cc3)c(N)nn2c1N,56.2% (inactive)
3,COc1c2c(cc3c1C(=O)N[C@@H]1[C@@H](O)[C@@H](O)[C@H](O)C[C@@H]31)OCCO2,108% (inactive)
4,CNC(=O)c1cc(Oc2ccc3c(c2)sc2nc(-c4ccc(Cl)c(C(F)(F)F)c4)cn23)ccn1,65.8% (inactive)
5,Nc1ccc(Br)cc1C(F)(F)F,117% (inactive)
6,CC1(C)N=C(N)N=C(N)N1c1ccc(S(=O)(=O)Nc2nccs2)cc1,102% (inactive)
7,CN(C)CCCNC(=O)c1cncnc1Nc1ccc2c(ccn2Cc2cccc(F)c2)c1,79.6% (inactive)
8,Cc1ccc2cnc(N)c(C#Cc3cc(C(=O)Nc4ccc(CN5CCN(C)CC5)c(C(F)(F)F)c4)cnc3C)c2c1,-69.3% (active)
9,O=C(/C=C/C12c3ccccc3C(c3ccccc31)C1C(=O)NC(=O)C12)c1ccco1 (stereo not given),0.633% (active)
10,Fc1ccc(/C=C/[C@@H]2C[C@@H](F)CCO2)cc1,97.9% (inactive)
11,CS(=O)/C(C#N)=C\C=C\c1cccc(Cl)c1 (stereo not given),5.01% (active)
12,Cc1sc2nc(NCCN)[nH]c(=O)c2c1C,84.9% (inactive)
13,Cc1ccc(S(=O)(=O)OC[C@]23CCC(C)(C)C[C@H]2C2=CC[C@@H]4[C@@]5(C)CCCNC(C)(C)[C@@H]5CC[C@@]4(C)[C@]2(C)CC3)cc1,31% (inactive)
14,CCOC(=O)NC(=S)n1oc(=O)c2ccccc21,101% (inactive)
15,O=c1cc(CNc2cc(F)cc(F)c2)c2ccc(I)cc2[nH]1,-28.1% (active)
16,COc1cccc(CNc2c3ccccc3nc3ccccc23)c1OC,46.3% (inactive)
17,COc1cccc(-c2cn3nc(-c4cn(C)c5ccccc45)sc3n2)c1,36.5% (inactive)
18,O=C(Nc1ccc(Nc2ccncc2)cc1)c1ccc(Nc2ccnc3ccc([N+](=O)[O-])cc23)cc1,104% (inactive)
19,O=c1cc(-c2ccccc2)nc(SCc2nc3cc(Cl)c(Cl)cc3[nH]2)[nH]1,105% (inactive)
20,CC(C)(C)c1ccc(S(=O)(=O)Oc2ccc(-c3sc4cc(OS(=O)(=O)c5ccc(C(C)(C)C)cc5)ccc4c3C(=O)c3ccc(OCCN4CCCCC4)cc3)cc2)cc1,100% (inactive)
